Among the data in the GenesisPotency data set are outcome values, retold here.

The structures appear in SMILES notation. The campaign covered roughly 1,300 compounds. About 35 (3%) were called active. Another 48% or so got no clear call; they are omitted. Calls come from the whole dose curve; as a rule, active = well fitted inhibition curve with a large enough effect; inconclusive = small, poorly fitted or top-dose-only effect, or effect the other way; inactive = flat fitted curve, though single readings scatter. Shown is part of a subset that was picked to be rich in actives.

The test has as its target T1, ATP-dependent 6-phosphofructokinase, Trypanosoma brucei brucei (UniProt O15648).
T1 sequence (whole entry): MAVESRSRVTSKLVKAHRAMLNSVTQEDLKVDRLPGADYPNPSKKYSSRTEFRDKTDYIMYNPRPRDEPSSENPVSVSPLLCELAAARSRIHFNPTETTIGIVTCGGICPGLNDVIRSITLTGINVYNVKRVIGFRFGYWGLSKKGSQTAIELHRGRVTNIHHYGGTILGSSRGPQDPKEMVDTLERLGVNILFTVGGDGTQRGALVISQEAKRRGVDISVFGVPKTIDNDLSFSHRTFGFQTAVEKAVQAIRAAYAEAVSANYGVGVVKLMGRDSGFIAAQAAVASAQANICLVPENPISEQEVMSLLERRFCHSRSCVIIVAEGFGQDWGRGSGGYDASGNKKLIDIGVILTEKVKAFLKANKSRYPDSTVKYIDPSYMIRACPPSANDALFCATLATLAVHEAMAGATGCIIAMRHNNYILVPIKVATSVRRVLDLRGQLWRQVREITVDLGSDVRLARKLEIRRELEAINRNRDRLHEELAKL
As to the kind of experiment: qHTS Validation Assay to Find Inhibitors of T. brucei phosphofructokinase (AID 485368).
On to `N.N.[Cl][Pt][Cl]`, for which the result was active.
